Structures are written as SMILES. Out of some 39,000 compounds screened, about 3,300 (8.5%) were called active. The sample holds actives, similar compounds and a random draw of the others, so the mix is not that of the screen.

The assay has as its system HepG2. The experiment in a line: cytotoxicity call (relative viability < 0.9). Conditions: 10 µM.
For `N[C@H](C(=O)O)[C@@H]1CC(Cl)=NO1`, the cytotoxicity call is “active”. Turning to `COc1ccc2c3c([nH]c2c1)[C@@H](CO)N(C[C@]13CN(CC2CCOCC2)C1)C(=O)Nc1c(noc1C)C`, the cytotoxicity call is “inactive”. As to `C=CC[C@@H](CC(=O)N[C@@H](CO)Cc1ccccc1)C(=O)NCCOC(=O)[C@H](CC=C)CC(=O)OC(C)(C)C`, the cytotoxicity call is “inactive”. In the case of `C[C@H](CO)N1C[C@H](C)[C@@H](CN(C)Cc2ccc(-c3ccccc3)cc2)Oc2c(NC(=O)c3ccncc3)cccc2C1=O`, the cytotoxicity call is “active”. The same measure for `C[C@H](CO)N1C[C@H](C)[C@@H](CN(C)Cc2ccc3c(c2)OCO3)OCCCC[C@H](C)Oc2ccc(NS(=O)(=O)c3ccc(Cl)cc3)cc2C1=O`: “inactive”; for `C[C@@H]1CN([C@H](C)CO)C(=O)c2cc(NS(=O)(=O)c3ccc(F)cc3)ccc2O[C@@H](C)CCCCO[C@H]1CN(C)Cc1ccc(Cl)c(Cl)c1`: “inactive”; for `C[C@H](CO)N1C[C@H](C)[C@@H](CN(C)Cc2ccc(Cl)c(Cl)c2)Oc2ccc(NS(=O)(=O)c3ccc(F)cc3)cc2C1=O`: “inactive”.

For the compound `C[C@H]1CN([C@@H](C)CO)C(=O)c2cc(C#CCN(C)C)cnc2O[C@H]1CN(C)S(=O)(=O)c1cn(C)cn1`, the cytotoxicity call is “inactive”. The same measure for `C[C@@H]1CN([C@H](C)CO)C(=O)c2cc(NC(=O)Nc3cccc4ccccc34)ccc2O[C@H]1CN(C)Cc1ccc(Oc2ccccc2)cc1`: “active”; for `C[C@@H]1CN([C@H](C)CO)C(=O)c2cccc(NC(=O)Nc3ccc(C(F)(F)F)cc3)c2O[C@@H]1CN(C)C(=O)Nc1ccc2c(c1)OCO2`: “inactive”. The same measure for `COc1ccc(S(=O)(=O)Nc2ccc3c(c2)C(=O)N([C@@H](C)CO)C[C@@H](C)[C@H](CN(C)Cc2ccc(C(F)(F)F)cc2)OCCCC[C@H](C)O3)cc1`: “active”. Take `C[C@H]1CCCCO[C@H](CN(C)S(=O)(=O)c2cccs2)[C@@H](C)CN([C@@H](C)CO)C(=O)c2cc(NS(C)(=O)=O)ccc2O1`: the cytotoxicity call was “inactive”. In the case of `COc1ccc(S(=O)(=O)Nc2ccc3c(c2)C(=O)N([C@@H](C)CO)C[C@H](C)[C@H](CN(C)C(=O)NC(C)C)O3)cc1`, the cytotoxicity call was “inactive”.

In the case of `C[C@H](CO)N1C[C@H](C)[C@H](CN(C)C(=O)Nc2cccc3ccccc23)Oc2ccc(NS(=O)(=O)c3cccs3)cc2CC1=O`, the cytotoxicity call was “inactive”. The same measure for `C[C@@H]1CN([C@@H](C)CO)C(=O)c2cc(NS(=O)(=O)c3ccc(F)cc3)ccc2O[C@@H]1CN(C)Cc1ccncc1`: “inactive”; for `C[C@H](CO)N1C[C@H](C)[C@@H](CN(C)CC2CCCCC2)Oc2ccc(NC(=O)Nc3ccc(C(F)(F)F)cc3)cc2C1=O`: “inactive”; for `C[C@@H]1CN([C@@H](C)CO)C(=O)c2cc(NS(=O)(=O)c3ccccc3)ccc2O[C@@H](C)CCCCO[C@H]1CN(C)C(=O)Nc1ccc(C(F)(F)F)cc1`: “inactive”.

For `O=c1[nH]ncc2ccccc12`, the cytotoxicity call was “inactive”. Take `N#C[C@H](N)c1ccc(Cl)cc1`: the cytotoxicity call was “inactive”.

With `C[C@@H]1CN([C@@H](C)CO)C(=O)c2cc(NC(=O)Nc3ccc(C(F)(F)F)cc3)ccc2O[C@@H](C)CCCCO[C@@H]1CN(C)Cc1ccc(C(F)(F)F)cc1`, the cytotoxicity call was “inactive”. The same measure for `C[C@@H]1CN([C@@H](C)CO)C(=O)c2cc(NC(=O)C3CCCCC3)ccc2O[C@@H](C)CCCCO[C@@H]1CN(C)CC1CCCCC1`: “inactive”; for `C[C@@H]1CN([C@@H](C)CO)S(=O)(=O)c2ccc(-c3cncnc3)cc2O[C@H]1CN(C)C(=O)Cc1ccccc1`: “inactive”; for `Cc1ccc(S(=O)(=O)Nc2ccc3c(c2)C(=O)N([C@@H](C)CO)C[C@H](C)[C@H](CN(C)C(=O)CCC(F)(F)F)OCCCC[C@@H](C)O3)cc1`: “inactive”.

Take `C[C@@H]1CN([C@H](C)CO)C(=O)c2cc(NC(=O)C3CCCCC3)ccc2O[C@@H](C)CCCCO[C@@H]1CN(C)C(=O)CCC(F)(F)F`: the cytotoxicity call is “inactive”. For the compound `COc1ccc(S(=O)(=O)N(C)C[C@@H]2Oc3c(NC(=O)Nc4cccc5ccccc45)cccc3C(=O)N(C(C)C)C[C@H]2C)cc1`, the cytotoxicity call was “inactive”. The same measure for `COc1cccc(S(=O)(=O)Nc2ccc3c(c2)[C@H]2C[C@H](CC(=O)N4CCCCC4)O[C@@H](CO)[C@H]2O3)c1`: “inactive”. The same measure for `CC(C)[C@H](NC(=O)[C@H](C)N(C)C)C(=O)N1CC[C@@H]2Oc3ccc(cc3)/C=C\NC(=O)[C@H](Cc3ccccc3)NC(=O)[C@H]21`: “inactive”. The same measure for `CNC(=O)C(=O)NC[C@H]1CCCN1S(=O)(=O)c1cccs1`: “inactive”. As to `C[C@H](CO)N1C[C@H](C)[C@H](CN(C)S(=O)(=O)c2ccccc2)Oc2ncc(C#Cc3cccc(F)c3)cc2C1=O`, the cytotoxicity call is “inactive”.

Take `O=C(C[C@H]1CC[C@H]2[C@@H](COC[C@@H](O)CN2C(=O)Nc2ccc(F)cc2)O1)NCCCN1CCOCC1`: the cytotoxicity call is “inactive”. Regarding `Clc1ccc(COC(Cn2ccnc2)c2ccc(Cl)cc2Cl)cc1.O=[N+]([O-])O` (centres undefined), the cytotoxicity call is “active”. The same measure for `CSc1nc(C)nc2ccccc12`: “inactive”. As for `CCS(=O)(=O)Nc1ccc2c(c1)C(=O)N(C)[C@@H]1CC[C@@H](CC(=O)NCCOC)O[C@@H]1CO2`, the cytotoxicity call is “inactive”. With `C[C@@H]1CN([C@@H](C)CO)C(=O)c2cc(NS(=O)(=O)c3ccccc3)ccc2O[C@@H](C)CCCCO[C@H]1CN(C)Cc1ccc(C(F)(F)F)cc1`, the cytotoxicity call was “inactive”. The same measure for `C[C@H](CO)N1C[C@H](C)[C@@H](CN(C)Cc2ccccc2)Oc2ccc(NC(=O)Nc3ccc(C(F)(F)F)cc3)cc2C1=O`: “active”.

For `C[C@@H]1CN([C@@H](C)CO)C(=O)c2cc(N(C)C)ccc2O[C@@H](C)CCCCO[C@@H]1CN(C)S(=O)(=O)c1cn(C)cn1`, the cytotoxicity call was “inactive”.

On to `C[C@H]1CCCCO[C@H](CN(C)C(=O)NC2CCCCC2)[C@@H](C)CN([C@@H](C)CO)C(=O)c2cc(NC(=O)Nc3ccccc3)ccc2O1`, for which the cytotoxicity call is “active”. Take `C[C@H](CO)N1C[C@H](C)[C@H](CN(C)C(=O)Nc2ccc(F)cc2)OCCCC[C@H](C)Oc2ccc(NC(=O)Nc3ccc(C(F)(F)F)cc3)cc2C1=O`: the cytotoxicity call is “inactive”. Consider `Cc1noc(C)c1NC(=O)N(C)C[C@@H]1Oc2c(NS(=O)(=O)c3cn(C)cn3)cccc2C(=O)N([C@H](C)CO)C[C@H]1C`, for which the cytotoxicity call is “inactive”.

Regarding `C[C@@H]1CCCCO[C@H](CN(C)CC2CCCCC2)[C@H](C)CN([C@H](C)CO)C(=O)c2cc(NC(=O)Nc3ccccc3)ccc2O1`, the cytotoxicity call was “active”.

For `C[C@@H]1CN([C@H](C)CO)C(=O)c2cc(NC(=O)CCN3CCOCC3)ccc2O[C@@H]1CN(C)C(=O)Nc1ccc2c(c1)OCO2`, the cytotoxicity call is “inactive”. The same measure for `C[C@H]1CN([C@@H](C)CO)C(=O)Cc2cc(NC(=O)C3CC3)ccc2O[C@H]1CN(C)C(=O)Nc1ccccc1`: “inactive”. The same measure for `C[C@H](O)C#Cc1ccc2c(c1)O[C@@H](CN(C)C(=O)C1CCCCC1)[C@H](C)CN([C@H](C)CO)S2(=O)=O`: “inactive”; for `C=CCOC(=O)[C@H]1[C@@H]2C(=O)O[C@@H](c3ccccc3)[C@@H](c3ccccc3)N2[C@@H](c2ccc(OCCOC(=O)[C@@H]3C[C@@H]4C(=O)N[C@@H](CC(C)C)C(=O)N4[C@@H]3c3cccc(OCCO)c3)cc2)[C@]12C(=O)Nc1ccc(I)cc12`: “inactive”; for `CCS(=O)(=O)N1C[C@]2(C1)CN([C@H](CO)c1[nH]c3cc(ccc3c12)OC)S(=O)(=O)c1ccc(cc1)C`: “inactive”. `COc1ccc2c3c(n(c2c1)C)[C@H](CO)N(C[C@]13CN(C1)C(=O)Nc1cccc(c1)F)C(=O)CN1CCOCC1`: the cytotoxicity call is “inactive”. For the compound `COc1ccc(S(=O)(=O)N[C@@H]2C=C[C@H](CC(=O)N3CCN(c4ccccc4)CC3)O[C@H]2CO)cc1`, the cytotoxicity call is “inactive”. The same measure for `CO[C@@H]1CN(C)C(=O)c2cc(NS(=O)(=O)c3cn(C)cn3)ccc2OC[C@H](C)N(CC2CC2)C[C@@H]1C`: “inactive”; for `CO[C@H]1O[C@H](CO)[C@@H](OC(=O)Nc2ccccc2)[C@@H]2OC(=O)[C@@H](Cc3ccc4ccccc4c3)C/C=C/C[C@H](Cc3ccc4ccccc4c3)C(=O)O[C@@H]12`: “inactive”; for `O=C(C[C@H]1CC[C@H]2[C@@H](COC[C@H](O)CN2C(=O)Nc2ccc(Cl)cc2)O1)NC1Cc2ccccc2C1`: “inactive”. The same measure for `C[C@@H]1CN([C@H](C)CO)C(=O)Cc2cc(NC(=O)Nc3ccc(C(F)(F)F)cc3)ccc2O[C@H]1CN(C)Cc1ccc(C(F)(F)F)cc1`: “inactive”; for `CC(C)NC(=O)N(C)C[C@H]1OCCCC[C@@H](C)Oc2ccc(NC(=O)Nc3ccc(C(F)(F)F)cc3)cc2C(=O)N([C@@H](C)CO)C[C@H]1C`: “inactive”. For `Cc1noc(C)c1NC(=O)N(C)C[C@@H]1Oc2ccc(NC(=O)Nc3ccc(C(F)(F)F)cc3)cc2CC(=O)N([C@@H](C)CO)C[C@@H]1C`, the cytotoxicity call was “inactive”. As to `O=C1O[C@H](c2ccccc2)[C@H](c2ccccc2)N2[C@H]1[C@@H](C(=O)Nc1nc3ccccc3s1)[C@]1(C(=O)Nc3ccc(C#CC4(O)CCCCCC4)cc31)[C@H]2c1ccccc1OCCO`, the cytotoxicity call was “inactive”. Turning to `C[C@@H]1CN([C@H](C)CO)C(=O)c2cc(NS(=O)(=O)c3ccc(Cl)cc3)ccc2O[C@@H]1CN(C)C(=O)Nc1ccc(C(F)(F)F)cc1`, the cytotoxicity call was “active”. Regarding `C[C@H]1CN([C@@H](C)CO)C(=O)c2cc(NC(=O)Nc3ccc(C(F)(F)F)cc3)ccc2O[C@@H]1CN(C)S(=O)(=O)c1ccc(Cl)cc1`, the cytotoxicity call was “active”. The same measure for `COc1c(N2CC3CCCNC3C2)c(F)cc2c(=O)c(C(=O)O)cn(C3CC3)c12.Cl` (centres undefined): “inactive”; for `Cc1ccc(S(=O)(=O)N[C@@H](Cc2ccccc2)C(=O)NCCn2cc(CN3C(=O)COC[C@H]3c3ccccc3)nn2)cc1`: “inactive”. The same measure for `Cc1noc(C)c1S(=O)(=O)N(C)C[C@@H]1Oc2ccc(NC(=O)CCCN(C)C)cc2C(=O)N([C@@H](C)CO)C[C@@H]1C`: “inactive”. `Cc1ccc(S(=O)(=O)N(C)C[C@H]2Oc3ccc(NC(=O)NC(C)C)cc3CC(=O)N([C@@H](C)CO)C[C@@H]2C)cc1`: the cytotoxicity call was “inactive”. As for `C[C@@H]1CN([C@@H](C)CO)C(=O)Cc2cc(NC(=O)Cc3cn(C)c4ccccc34)ccc2O[C@H]1CN(C)Cc1ccc(Oc2ccccc2)cc1`, the cytotoxicity call was “active”. In the case of `COc1cccc(NC(=O)N[C@@H]2CC[C@@H](CC(=O)N3CCN(C)CC3)O[C@@H]2CO)c1`, the cytotoxicity call was “active”. The same measure for `C[C@@H]1CN([C@H](C)CO)C(=O)Cc2cc(NC(=O)Nc3ccc(C(F)(F)F)cc3)ccc2O[C@H]1CN(C)CC1CCCCC1`: “active”.

`C=CCC[C@@H](Cc1ccc(F)cc1)C(=O)O[C@@H](CNC(=O)[C@@H](CC=C)CC(=O)N(CCO)Cc1ccccc1)c1ccccc1`: the cytotoxicity call was “active”.

These data come from the antibiotic and cytotoxicity screens of Wong et al. (2023).
